Screening results (PubChem BioAssay)
GLS inh: blocks human kidney-isoform glutaminase activity | O94925 | GLS enzymatic activity, qHTS titration | Potency, µM (titrated, usually from 45.5 µM), actives largely listed as inhibitors | actives 0.21% (n = 410,000) | AID 624170
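Assay buffer: 45 mM KH2PO4 pH 8.2, 0.02% Tween-20. hKGA acts on L-glutamine (1 mM solution added); product glutamate is reported by an oxidase/peroxidase Amplex Red coupling, with fluorescence taken at baseline and 30 min.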
p53 reactivator: restores transcriptional activity of mutant p53. Potency, µM (top dose mostly 92.2 µM), usual class: activators. H1299 p53-A138V BP100-luciferase reporter, luminescence, 24 h. actives 0.063% (n = 320,000); further: nearly all actives have a fitted effect of over 45% in size
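p53-null H1299 cells stably carrying temperature-sensitive p53-A138V and a BP100-luciferase reporter were pinned with compounds (4-point, 1:5 series) and held 24 hrs at 37 deg C. Luminescence was read 10 min after detection reagent.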
USP2a block: USP2a (human) protease inhibition | AID 463254 | O75604 | Potency, µM (doses to about 38.3 µM), actives largely listed as inhibitors | USP2 core, Ub-CHOP2 coupled fluorogenic reporter, 485/531 | actives 0.01% (n = 330,000)
Target sequence (O75604 whole entry, looked up): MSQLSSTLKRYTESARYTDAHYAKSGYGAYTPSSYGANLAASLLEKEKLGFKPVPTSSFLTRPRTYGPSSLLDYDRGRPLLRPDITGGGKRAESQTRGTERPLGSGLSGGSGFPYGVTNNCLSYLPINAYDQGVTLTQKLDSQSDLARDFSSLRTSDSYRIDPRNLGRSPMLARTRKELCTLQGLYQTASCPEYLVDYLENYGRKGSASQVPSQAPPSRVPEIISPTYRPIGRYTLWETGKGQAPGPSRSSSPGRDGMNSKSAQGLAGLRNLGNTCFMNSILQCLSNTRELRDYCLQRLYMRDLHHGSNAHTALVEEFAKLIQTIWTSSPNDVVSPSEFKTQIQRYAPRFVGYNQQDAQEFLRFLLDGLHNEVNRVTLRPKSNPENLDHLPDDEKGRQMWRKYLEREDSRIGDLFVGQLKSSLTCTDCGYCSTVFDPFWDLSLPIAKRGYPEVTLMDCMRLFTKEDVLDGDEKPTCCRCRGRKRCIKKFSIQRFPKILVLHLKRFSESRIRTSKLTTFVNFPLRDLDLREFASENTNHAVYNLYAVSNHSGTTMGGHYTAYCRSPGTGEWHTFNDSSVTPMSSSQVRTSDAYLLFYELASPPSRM
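Deubiquitinase activity read as fluorescence (485/531 nm) after Ub-CHOP2 cleavage activates the enterokinase reporter on its substrate; USP2 core 10nM, Ub-CHOP2 and substrate 25nM each, 30min compound preincubation then 60min RT; data normalized to NEM, curves fitted.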
Tb PFK inh: blocks T. brucei phosphofructokinase; O15648; T. brucei PFK, ADP-Glo luminescence; Potency, µM (top dose mostly 57.5 µM), actives largely listed as inhibitors; actives 0.17% (n = 330,000); AID 485367; further: nearly all actives have a fitted effect of over 60% in size
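Activity is normalized to no-enzyme wells (full inhibition) and 1.25 nM enzyme wells (no inhibition). Reaction: 0.5 mM F6P, 0.1 mM ATP, 45 min RT, ADP-Glo luminescence; concentration-response curves fitted and classed by quality.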
Large screens that a line does not name were inactive. A selection: hits, their analogues and other compounds. The true share with any hit is near 0.39%. The call rests on the fitted dose curve; in most records, active means well fitted curve in the direction sought with a large enough effect; inconclusive means small, poorly fitted or top-dose-only effect, or another doubt; inactive means no such curve, though single readings can be large; an effect the other way counts as inactive or inconclusive.

NC(=O)NNc1ccccc1	none (no result: p53 reactivator, USP2a block, Tb PFK inh)
Cc1oc2ncn(C)c(=O)c2c1C(=O)N(Cc1ccccc1)C(C)C	none (no result: p53 reactivator, USP2a block, Tb PFK inh)
CCOC(=O)CN[C@@H](C(=O)N1CC[C@H]1C(=O)NCc1ccc(/C(N)=N/O)cc1)C1CCCCC1	none (no result: p53 reactivator, USP2a block, Tb PFK inh)
COc1cc(/C=C/C(=O)NC(=O)c2ccccc2O)ccc1O	none
O=C(NC1CCCCCC1)C1c2ccccc2C(=O)N1Cc1ccccc1Cl (stereo not given)	none (no result: p53 reactivator, USP2a block, Tb PFK inh)
Cc1ccccc1-c1nn(-c2ccc(F)cc2F)cc1CNCCCN(C)C	GLS inh 10µM
O=C(CN1CCNCC1)NC1CCCCC1	none (no result: p53 reactivator, USP2a block, Tb PFK inh)
CCC(C)NC(=O)CSC1=Nc2ccccc2C2=NC(CC(=O)NCc3ccccc3)C(=O)N12 (stereo not given)	GLS inh inconclusive
CCOc1ccc(CCNC(=O)C2CCCN(S(=O)(=O)N(C)c3ccc(F)cc3)C2)cc1 (stereo not given)	none (no result: p53 reactivator, USP2a block, Tb PFK inh)
COc1ccc(N2Cc3cccc(C(=O)N4CCOCC4)c3C2=O)cc1	none
Cc1cc(C)c(S(=O)(=O)NCc2ccc3c(c2)CCN3C(=O)c2ccccc2)c(C)c1	none (no result: p53 reactivator, USP2a block, Tb PFK inh)
CCN(CC)c1ccc(NC(=O)Nc2ccccc2)cc1	GLS inh 13µM, p53 reactivator inconclusive
CCOc1cccc(/C=C/c2ccc3cccc(O)c3n2)c1OC	p53 reactivator 13µM
O=C(NCC1COCCO1)c1ccc2nc(Cc3cccc(Cl)c3)oc2c1 (stereo not given)	Tb PFK inh 15µM
O=C(Cn1sc2ccccc2c1=O)Nc1ccc(Cl)cc1	GLS inh 7.1µM (no result: p53 reactivator, USP2a block, Tb PFK inh)
CO[C@@]1(NC(=O)CSCC#N)C(=O)N2C(C(=O)O)=C(CSc3nnnn3C)CS[C@@H]21	GLS inh 11µM
CC1CCCC(C)N1/N=C/c1ccc(O)c(O)c1 (stereo not given)	p53 reactivator inconclusive, Tb PFK inh inconclusive
CCCc1cc(=O)[nH]c(Nc2ccccc2O)n1	none (no result: p53 reactivator, USP2a block, Tb PFK inh)
O=C(Cn1sc2ccccc2c1=O)Nc1ccc(Br)cc1	GLS inh 7.1µM (no result: p53 reactivator, USP2a block, Tb PFK inh)
CCOc1cccc(/C=C/c2ccc3cccc(O)c3n2)c1O	p53 reactivator 10µM
Cc1nc2c(=O)[nH]c(=S)[nH]c2[nH]c1=O	GLS inh 6.3µM (no result: p53 reactivator, USP2a block, Tb PFK inh)
CC(C)C(O)(C(=O)NNc1ccccc1)C(C)C	GLS inh 13µM
Cc1nc2[nH]c(=S)[nH]c(=O)c2nc1C	none (no result: p53 reactivator, USP2a block, Tb PFK inh)
O=C(NCc1ccccc1)c1c[nH]c2cc3c(cc2c1=O)OCCO3	p53 reactivator 11µM
COc1ccccc1C(=O)NNc1ncc(C)s1	GLS inh 6.3µM
c1ccc(-c2cc3cc4c(cc3cn2)OCO4)cc1	p53 reactivator 8.9µM
Cc1cc(C)c(Cn2cnc(-c3ccc([N+](=O)[O-])cc3)c2)c(C)c1	none
COC(=O)c1ccc(Cn2cc([N+](=O)[O-])cn2)cc1	none
O=C1/C(=C/N(C(=O)c2ccco2)c2ccc(Cl)cc2)Sc2ccccc21	p53 reactivator 28µM
Cc1cc(O)c2c(c1)C(=O)c1cccc(O)c1C2=O	none (no result: GLS inh)
O=C(O)c1cc(O)c2c(c1)C(=O)c1cccc(O)c1C2=O	GLS inh 22µM
O=C(Cn1cc([N+](=O)[O-])cn1)Nc1ccc(Cn2cc(Br)cn2)cc1	Tb PFK inh 27µM
Cc1ccc(-n2nc(-c3ccco3)cc2C(=O)O)cc1	GLS inh 11µM
CC(C)(C)c1csc(N/N=C/c2cccnc2)n1	GLS inh 11µM
CC1CCc2c(sc(NC(=O)CCCOc3ccc(C(C)(C)C)cc3)c2C(N)=O)C1 (stereo not given)	none (no result: p53 reactivator, USP2a block, Tb PFK inh)
Cc1oc2ncn(C)c(=O)c2c1C(=O)NC(C)c1ccccc1 (stereo not given)	GLS inh 11µM (no result: p53 reactivator, USP2a block, Tb PFK inh)
CC(=O)OCC1=C(C(=O)O)N2C(=O)[C@@H](NC(=O)Cc3cccs3)[C@H]2SC1	GLS inh inconclusive
CC(=O)c1ccc(NC(=O)CSc2cn(CC(=O)N3CCCCC3)c3ccccc23)cc1	none (no result: p53 reactivator, USP2a block, Tb PFK inh)
Clc1ccc(CNc2ccccc2NCc2ccc(Cl)nc2)cn1	GLS inh 13µM
COc1ccc(NC(=O)CC(C)n2nc(C)cc2C)cc1Cl (stereo not given)	none (no result: p53 reactivator, USP2a block, Tb PFK inh)
Cc1cc(C)n(-c2nc(C)c(C)c(=O)n2CC(=O)Nc2ccc([N+](=O)[O-])cc2)n1	none (no result: p53 reactivator, USP2a block, Tb PFK inh)
Cc1ccc(S(=O)(=O)c2cn(CC(=O)Nc3cccc(C)c3)c3cc4c(cc3c2=O)OCO4)cc1	none (no result: p53 reactivator, USP2a block, Tb PFK inh)
O=c1c(=O)n(O)c2ccccc2n1O	GLS inh 13µM
O=C(/C=C/c1ccccc1)NC(=O)c1ccccc1O	p53 reactivator 28µM
CC(C)C(=O)OC1=CN(Cc2ccccc2)S(=O)(=O)c2ccccc21	none (no result: p53 reactivator, USP2a block, Tb PFK inh)
O=Cc1ccc(O)cc1O	none (no result: p53 reactivator)
COn1c(=O)c(=O)n(O)c2ccccc21	none
O=C(CN1C(=O)C2CC=CCC2C1=O)Nc1ccc(Br)cc1 (stereo not given)	none
CC(=O)NC[C@@H]1CN(c2ccc(N3CCOCC3)c(F)c2)C(=O)O1	none (no result: p53 reactivator, USP2a block, Tb PFK inh)
O=C(Cc1cccs1)NC1C(=O)N2C(C(=O)[O-])=C(C[n+]3ccccc3)CSC12 (stereo not given)	GLS inh 11µM (no result: p53 reactivator, USP2a block, Tb PFK inh)
CC[C@H](C)[C@H](N)C1=N[C@H](C(=O)N[C@@H](CC(C)C)C(=O)N[C@@H](CCC(=O)O)C(=O)N[C@@H](C(=O)N[C@H]2CCCCNC(=O)[C@@H](CC(N)=O)NC(=O)[C@@H](CC(=O)O)NC(=O)[C@@H](Cc3cnc[nH]3)NC(=O)[C@@H](Cc3ccccc3)NC(=O)[C@@H]([C@@H](C)CC)NC(=O)[C@@H](CCCN)NC2=O)[C@@H](C)CC)CS1	none (no result: p53 reactivator, USP2a block, Tb PFK inh)
N/C(=N\OC(=O)c1ccc2ccccc2c1)c1ccccc1Cl	p53 reactivator 20µM
CCOc1ccc(OCC(=O)Nc2nccs2)cc1	Tb PFK inh 27µM
O=CN/C=C/c1cc(O)ccc1O	GLS inh inconclusive, Tb PFK inh 30µM
COc1cccc(-n2c(=O)c3c(C)c(C(=O)N(C)C)sc3n(CC(=O)Nc3ccc(C)cc3Cl)c2=O)c1	none (no result: p53 reactivator, USP2a block, Tb PFK inh)
CCN(CC)c1ccc(NC(=O)Nc2ccc(C(C)=O)cc2)cc1	none
CCc1ccc(Sc2cc(C(=O)NCc3ccccc3OC)c3ccccc3n2)cc1	none (no result: p53 reactivator, USP2a block, Tb PFK inh)
COc1cccc(N2CCN(C(=O)c3cc4c(s3)-c3c(C)cccc3OC4)CC2)c1	none (no result: p53 reactivator, USP2a block, Tb PFK inh)
CCOc1ccc2[nH]cc(C(=O)NCc3ccccc3)c(=O)c2c1	p53 reactivator inconclusive
COc1ccc(/C=N/N2C(C)CCCC2C)cc1O (stereo not given)	GLS inh 11µM
COc1ccc(N2Cc3cccc(C(=O)N4CCN(C(=O)c5ccco5)CC4)c3C2=O)cc1	GLS inh 18µM, Tb PFK inh inconclusive
Oc1ccc(/C=N/Nc2ccc(C(F)(F)F)cn2)c(O)c1	p53 reactivator 11µM (no result: GLS inh)
O=C(N/N=C/C1CC=CCC1)c1ccc(Cl)cc1O (stereo not given)	p53 reactivator 32µM
Cc1cccc(NC(=O)CSc2nc(-c3cccs3)cc(C(F)(F)F)c2C#N)c1	none (no result: p53 reactivator, USP2a block, Tb PFK inh)
CC(C)(C)c1ccc(Cn2cnc(-c3ccc([N+](=O)[O-])cc3)c2)cc1	p53 reactivator 28µM
